# Data as given in PubChem BioAssay (Tox21).
# Several values for one entry are separate records, joined by “and”; a condition that tells them apart may be missing. Identical values can stand only once. Records with an inconclusive call do not appear. Where a call stands in place of a potency, no number is given. More than one record can exist for a structure, and the calls need not agree. Activity calls are given as the source filed them. Unless noted, calls follow the shape of the dose curve; as a rule, active = well fitted curve in the direction sought with a large enough effect in the repeat runs; inconclusive = weak or mixed curves; inactive = no such curve, though single readings can be large; an effect the other way counts as inactive or inconclusive.
# Tests used:
# [1] = molecular target: Estrogen receptor (Homo sapiens) (UniProt P03372); test: qHTS assay to identify small molecule antagonists of the estrogen receptor alpha (ER-alpha) signaling pathway using the BG1 cell line in the presence of 0.1 nM 17-beta-estradiol (AID 1259244); details: VM7Luc4E2 (BG1) ERE-luciferase, antagonist mode, 0.1 nM E2, 22 h; series mostly up to 92.4 µM; also: nearly all actives have a fitted effect of over 50% in size; also: potency is read from the fitted curve at half-maximal effect
# Outline: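 Luciferase signal from VM7Luc4E2 ERE-reporter cells, co-dosed with test compound and 0.1 nM final 17beta-estradiol for 22 h, read with ONE-Glo.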
# [2] = qHTS assay to identify small molecule phospholipidosis (PLD) inducers (AID 1259344; active = well fitted curve in the direction sought with a large enough effect; an effect the other way counts as inactive or inconclusive); details: HepG2 phospholipidosis, LipidTOX Red imaging, 24 h; series mostly up to 38.3 µM
# Outline: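 Read-out is LipidTOX Red fluorescence (ex 595/em 615) imaged in HepG2 cells after 24 h compound exposure at 37 C, with Hoechst nuclear counterstain (ex 352/em 461) allowing per-cell normalisation.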
# [3] = qHTS assay to identify small molecule HDAC inhibitors - cell viability counter screen (AID 1259365); details: HCT-116 viability, CellTiter-Glo ATP luminescence, 2 h; series mostly up to 92.4 µM; also: nearly all actives have a fitted effect of over 50% in size
# Outline: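 Counter screen in wild-type HCT-116 cells: compounds dissolved in DMSO are pin-transferred onto overnight-plated cells and left 2hr at 37C. ATP-based CellTiter-Glo luminescence then measures viable cells.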
# [4] = qHTS assay to identify small molecule agonists of the sonic hedgehog signaling (Shh) pathway - cell viability counter screen (AID 1259366); details: NIH/3T3 Gli1-Luc viability, CellTiter-Fluor, 24 h; series mostly up to 92.4 µM; also: nearly all actives have a fitted effect of over 50% in size; also: potency is read from the fitted curve at half-maximal effect
# Outline: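 Cells are plated at 2,000 per well and left 4hr at 37C, 5% CO2 before compound addition. After 23hr of treatment, CellTiter-Fluor reagent is added for 1hr at 37C and fluorescence is measured.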
# [5] = qHTS assay to identify small molecule antagonists of the sonic hedgehog signaling (Shh) pathway - cell viability counter screen (AID 1259367); details: NIH/3T3 Gli1-Luc viability, CellTiter-Fluor, 24 h; series mostly up to 92.4 µM; also: nearly all actives have a fitted effect of over 55% in size; also: potency is read from the fitted curve at half-maximal effect
# Outline: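 Fluorescence read-out (CellTiter-Fluor, 1 hr at 37C) taken after 23 hr compound treatment of 3T3 Gli1-Luc cells stimulated with conditioned medium. Cells were seeded at 2,000 per well and pre-incubated 4 hr.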
# [6] = qHTS assay to identify small molecule agonists of the sonic hedgehog signaling (Shh) pathway (AID 1259368; calls by dose curve;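 also: NIH/3T3-derived 3T3Gli1-Luc cells carrying a stable Gli1-driven firefly luciferase reporter; nearly all actives have a fitted effect of over 15% in size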); details: NIH/3T3 Gli1-Luc reporter, luciferase, 24 h; series mostly up to 92.4 µM
# Outline: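 Following a 24 hr incubation with DMSO-dissolved compounds at 37 C, 5% CO2, Gli1-Luc NIH/3T3-derived cells received luciferase reagent for 30 min at room temperature prior to luminescence measurement.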
# [7] = qHTS assay to identify small molecule antagonists of the sonic hedgehog signaling (Shh) pathway (AID 1259369; calls by dose curve; also: nearly all actives have a fitted effect of over 45% in size; also: potency is read from the fitted curve at half-maximal effect); details: NIH/3T3 Gli1-Luc reporter, Shh antagonist, luminescence 24 h; series mostly up to 92.4 µM
# Outline: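 Read-out is luminescence from a firefly luciferase gene controlled by the Gli1 response element, in 3T3Gli1-Luc cells pre-incubated 4hr then exposed to compounds and conditioned medium for 24hr.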
# [8] = qHTS assay to identify small molecule agonists of the androgen receptor (AR) signaling pathway in the presence of an antagonist - cell viability counter screen (AID 1259379); details: MDA-kb2 viability, CellTiter-Fluor, 16 h; series mostly up to 92.4 µM; also: nearly all actives have a fitted effect of over 25% in size; also: potency is read from the fitted curve at half-maximal effect
# Outline: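 Each compound was tested at 15 concentrations on MDA-kb2 cells in the presence of 3.0uM nilutamide. Viability was measured by CellTiter-Fluor fluorescence after a 16 hr incubation at 37C in a CO2-free atmosphere.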
# [9] = qHTS assay to identify small molecule agonists of the estrogen receptor beta (ER-beta) signaling pathway - cell viability counter screen (AID 1259380); details: ER-beta-bla HEK293T viability, CellTiter-Glo luminescence, 16 h; series mostly up to 92.4 µM; also: nearly all actives have a fitted effect of over 30% in size; also: potency is read from the fitted curve at half-maximal effect
# Outline: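 Compounds dissolved in DMSO were pin-transferred onto ER-beta-UAS-bla HEK293T cells that had settled 6 hr, and exposure ran 16 hr at 37C. Following the reporter read, CellTiter-Glo luminescence after 30 min at room temperature indicated cytotoxicity.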
# [10] = qHTS assay to identify small molecule antagonists of the estrogen receptor beta (ER-beta) signaling pathway - cell viability counter screen (AID 1259382); details: ER-beta-UAS-bla HEK293T viability, CellTiter-Glo luminescence, 16 h; series mostly up to 92.4 µM; also: nearly all actives have a fitted effect of over 55% in size; also: potency is read from the fitted curve at half-maximal effect
# Outline: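 CellTiter-Glo ATP luminescence measured after the LiveBLAzer read in the same wells; ER-beta-UAS-bla HEK293T cells, 16 hr compound treatment with 1nM 17-beta-estradiol agonist at 37C, 5% CO2.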
# [11] = molecular target: Estrogen receptor (Homo sapiens) (UniProt P03372); test: qHTS assay to identify small molecule agonists of the estrogen receptor alpha (ER-alpha) signaling pathway in the presence of an antagonist (AID 1259383; calls by dose curve; also: top concentration of the series differs between compounds; nearly all actives have a fitted effect of over 15% in size); details: VM7Luc4E2 cells, ERE-luciferase, +ICI-182,780, 22 h; series mostly up to 92.4 µM
# Outline: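 Luminescent ERE-luciferase reporter, VM7Luc4E2 cells (endogenous ER-alpha); 10.0nM ICI-182,780 final; 15-point compound titration; 22hr at 37C; ONE-Glo, 30min RT.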
# [12] = qHTS assay to identify small molecule agonists or antagonists of the thyroid stimulating hormone receptor (TSHR) signaling pathway - wild type cell line counter screen (AID 1259384; calls by dose curve); details: HEK293 wild type, cAMP HTRF counter-screen, stronger effect = higher value; series mostly up to 92.4 µM
# Outline: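 Wild-type Hek293 cells, 800/well, 18 h at 37C, then compound with Ro20-1724 for 30 min RT. cAMP by HTRF (cAMP-d2/anti-cAMP cryptate), 1 h RT, fluorescence read. 15 concentrations, triplicates.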
# [13] = molecular target: Thyrotropin receptor (Homo sapiens) (UniProt P16473); test: qHTS assay to identify small molecule antagonists of the thyroid stimulating hormone receptor (TSHR) signaling pathway (AID 1259385; calls by dose curve; also: nearly all actives have a fitted effect of over 20% in size; also: potency is read from the fitted curve at half-maximal effect); details: TSHR-HEK293 cAMP HTRF, TSH-stimulated antagonist mode; series mostly up to 92.4 µM
# Outline: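 TSHR-HEK293 cells (800/well) plated 18 h, then compounds with Ro20-1724 and TSH at 1.5 ng/mL final, 30 min at room temperature. cAMP quantified by HTRF (cAMP-d2/anti-cAMP-cryptate, 1 h); 15 concentrations in triplicate.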
# [14] = qHTS assay to identify small molecule antagonists of the androgen receptor (AR) signaling pathway using the MDA cell line in the presence of 0.5 nM R1881 - cell viability counter screen (AID 1259242); details: MDA-kb2 viability, CellTiter-Fluor protease fluorescence, 16 h; series mostly up to 92.4 µM; also: nearly all actives have a fitted effect of over 45% in size
# Outline: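 Cells seeded at 3,000/well and allowed 5 hr at 37C, 0% CO2 before compound transfer and R1881 (0.5 nM final) addition; 16 hr later, live-cell protease fluorescence indicated cytotoxicity.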
# [15] = qHTS assay to identify small molecule HDAC inhibitors (AID 1259364); details: HCT-116 HDAC-Glo I/II luminescence, 2 h; series mostly up to 92.4 µM; also: potency is read from the fitted curve at half-maximal effect;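 also: wild-type HCT-116 cells with endogenous class I/II HDAC activity; nearly all actives have a fitted effect of over 45% in size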
# Outline: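 HCT-116 wt cells, 1,500/well, overnight attach. Compounds (DMSO) 2 h, 37 °C. HDAC-Glo I/II, 30 min RT. Luminescence.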
# [16] = molecular target: Estrogen receptor beta (Homo sapiens) (UniProt Q92731); test: qHTS assay to identify small molecule antagonists of the estrogen receptor beta (ER-beta) signaling pathway (AID 1259378; active = well fitted inhibition curve with a large enough effect in the signal ratio in the repeat runs, not every such curve was filed as active; the % refers to the signal ratio; also: potency is read from the fitted curve at half-maximal effect); details: ER-beta-UAS-bla HEK293T, beta-lactamase FRET ratio, 16 h; series mostly up to 92.4 µM
# Outline: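 ER-beta-UAS-bla HEK293T cells in 2% charcoal-stripped FBS medium treated with compound plus 1nM final 17-beta-estradiol for 16 hr at 37C. Beta-lactamase reporter read by FRET substrate fluorescence after 2 hours at room temperature.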
# [17] = molecular target: Androgen receptor (Homo sapiens) (UniProt P10275); test: qHTS assay to identify small molecule antagonists of the androgen receptor (AR) signaling pathway using the MDA cell line in the presence of 0.5 nM R1881 (AID 1259243); details: MDA-kb2 MMTV-luciferase, R1881 0.5 nM, 16 h; series mostly up to 92.4 µM; also: nearly all actives have a fitted effect of over 50% in size
# Outline: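 Luminescence from an AR/GR-responsive MMTV-luciferase construct in MDA-kb2 breast carcinoma cells, read 30 min after ONE-Glo, following 16 hr co-treatment with compounds and 0.5 nM R1881.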
# [18] = molecular target: Androgen receptor (Homo sapiens) (UniProt P10275); test: qHTS assay to identify small molecule agonists of the androgen receptor (AR) signaling pathway in the presence of an antagonist (AID 1259381; calls by dose curve; also: nearly all actives have a fitted effect of over 15% in size); details: MDA-kb2 MMTV-luciferase, AR agonist + nilutamide, 16 h; series mostly up to 92.4 µM
# Outline: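 Plated MDA-kb2 cells (3,000/well) were pre-incubated 5hr, given nilutamide (3.0uM final) or buffer, then dosed with compounds in DMSO at 15 concentrations. Luciferase activity was quantified by luminescence after 16hr at 37C.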
# [19] = molecular target: Estrogen receptor beta (Homo sapiens) (UniProt Q92731); test: qHTS assay to identify small molecule agonists of the estrogen receptor beta (ER-beta) signaling pathway (AID 1259377; active = well fitted activation curve with a large enough effect in the signal ratio in the repeat runs, not every such curve was filed as active; the % refers to the signal ratio); details: ER-beta-UAS-bla HEK293T, beta-lactamase FRET ratio, 16 h; series mostly up to 92.4 µM
# Outline: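 Agonist mode cell assay in GripTite HEK293T cells expressing an ER-beta fusion that drives beta-lactamase from an Upstream Activator Sequence; 16 hr compound exposure at 37C, then 2 h LiveBLAzer B/G FRET substrate at room temperature, fluorescence read-out.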
# Sequence of Estrogen receptor beta (Homo sapiens) (Q92731 whole entry, looked up, the tested form may be a part): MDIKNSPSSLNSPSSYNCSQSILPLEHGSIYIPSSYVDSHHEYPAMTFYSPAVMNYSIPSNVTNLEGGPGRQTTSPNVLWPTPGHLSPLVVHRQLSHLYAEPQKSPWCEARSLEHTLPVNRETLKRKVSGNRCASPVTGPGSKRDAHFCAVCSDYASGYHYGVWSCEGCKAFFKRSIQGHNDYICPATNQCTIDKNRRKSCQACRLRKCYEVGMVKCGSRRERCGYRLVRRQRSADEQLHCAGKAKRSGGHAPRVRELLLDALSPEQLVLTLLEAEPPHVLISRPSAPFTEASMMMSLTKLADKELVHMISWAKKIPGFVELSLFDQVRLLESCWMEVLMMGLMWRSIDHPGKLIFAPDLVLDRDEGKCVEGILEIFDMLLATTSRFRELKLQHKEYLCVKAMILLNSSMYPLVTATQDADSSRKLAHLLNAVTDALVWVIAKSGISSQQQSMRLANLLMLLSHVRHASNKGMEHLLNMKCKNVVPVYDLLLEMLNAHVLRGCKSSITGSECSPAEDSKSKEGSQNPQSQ
# Sequence of Thyrotropin receptor (Homo sapiens) (P16473 whole entry, looked up): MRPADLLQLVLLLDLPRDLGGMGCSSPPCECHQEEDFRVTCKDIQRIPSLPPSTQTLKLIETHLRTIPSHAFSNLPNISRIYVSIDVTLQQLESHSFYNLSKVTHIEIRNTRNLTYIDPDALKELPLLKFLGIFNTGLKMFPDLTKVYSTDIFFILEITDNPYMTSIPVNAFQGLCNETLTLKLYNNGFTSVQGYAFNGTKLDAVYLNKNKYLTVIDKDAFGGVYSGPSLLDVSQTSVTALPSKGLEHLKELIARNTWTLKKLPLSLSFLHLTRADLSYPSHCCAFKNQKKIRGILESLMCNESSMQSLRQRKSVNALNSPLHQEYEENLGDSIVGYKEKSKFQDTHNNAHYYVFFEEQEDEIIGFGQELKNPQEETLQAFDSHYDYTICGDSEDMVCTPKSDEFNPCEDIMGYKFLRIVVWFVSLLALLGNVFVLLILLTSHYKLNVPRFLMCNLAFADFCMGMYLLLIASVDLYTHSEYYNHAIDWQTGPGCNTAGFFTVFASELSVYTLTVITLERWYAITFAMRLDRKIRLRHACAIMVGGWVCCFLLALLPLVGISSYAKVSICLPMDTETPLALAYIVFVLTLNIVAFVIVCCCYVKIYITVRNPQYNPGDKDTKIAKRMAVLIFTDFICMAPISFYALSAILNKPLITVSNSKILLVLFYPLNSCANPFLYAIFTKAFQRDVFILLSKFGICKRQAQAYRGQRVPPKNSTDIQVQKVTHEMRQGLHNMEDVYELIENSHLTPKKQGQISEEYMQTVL
# Sequence of Estrogen receptor (Homo sapiens) (P03372 whole entry, looked up): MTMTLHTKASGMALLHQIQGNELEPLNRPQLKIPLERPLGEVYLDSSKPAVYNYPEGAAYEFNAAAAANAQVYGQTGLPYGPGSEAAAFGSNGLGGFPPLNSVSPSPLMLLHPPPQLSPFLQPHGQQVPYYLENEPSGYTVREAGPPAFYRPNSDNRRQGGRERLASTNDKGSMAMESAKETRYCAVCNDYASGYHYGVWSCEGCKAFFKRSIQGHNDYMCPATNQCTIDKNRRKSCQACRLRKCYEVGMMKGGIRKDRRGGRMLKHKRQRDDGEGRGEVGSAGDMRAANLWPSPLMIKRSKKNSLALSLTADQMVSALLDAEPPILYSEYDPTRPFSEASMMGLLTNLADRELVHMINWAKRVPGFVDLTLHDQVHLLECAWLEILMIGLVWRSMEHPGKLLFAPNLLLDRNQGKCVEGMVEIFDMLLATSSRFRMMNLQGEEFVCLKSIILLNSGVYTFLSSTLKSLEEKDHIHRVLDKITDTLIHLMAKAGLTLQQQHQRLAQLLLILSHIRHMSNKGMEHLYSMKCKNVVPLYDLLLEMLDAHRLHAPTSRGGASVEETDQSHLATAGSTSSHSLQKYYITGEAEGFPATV
# Sequence of Androgen receptor (Homo sapiens) (P10275 whole entry, looked up): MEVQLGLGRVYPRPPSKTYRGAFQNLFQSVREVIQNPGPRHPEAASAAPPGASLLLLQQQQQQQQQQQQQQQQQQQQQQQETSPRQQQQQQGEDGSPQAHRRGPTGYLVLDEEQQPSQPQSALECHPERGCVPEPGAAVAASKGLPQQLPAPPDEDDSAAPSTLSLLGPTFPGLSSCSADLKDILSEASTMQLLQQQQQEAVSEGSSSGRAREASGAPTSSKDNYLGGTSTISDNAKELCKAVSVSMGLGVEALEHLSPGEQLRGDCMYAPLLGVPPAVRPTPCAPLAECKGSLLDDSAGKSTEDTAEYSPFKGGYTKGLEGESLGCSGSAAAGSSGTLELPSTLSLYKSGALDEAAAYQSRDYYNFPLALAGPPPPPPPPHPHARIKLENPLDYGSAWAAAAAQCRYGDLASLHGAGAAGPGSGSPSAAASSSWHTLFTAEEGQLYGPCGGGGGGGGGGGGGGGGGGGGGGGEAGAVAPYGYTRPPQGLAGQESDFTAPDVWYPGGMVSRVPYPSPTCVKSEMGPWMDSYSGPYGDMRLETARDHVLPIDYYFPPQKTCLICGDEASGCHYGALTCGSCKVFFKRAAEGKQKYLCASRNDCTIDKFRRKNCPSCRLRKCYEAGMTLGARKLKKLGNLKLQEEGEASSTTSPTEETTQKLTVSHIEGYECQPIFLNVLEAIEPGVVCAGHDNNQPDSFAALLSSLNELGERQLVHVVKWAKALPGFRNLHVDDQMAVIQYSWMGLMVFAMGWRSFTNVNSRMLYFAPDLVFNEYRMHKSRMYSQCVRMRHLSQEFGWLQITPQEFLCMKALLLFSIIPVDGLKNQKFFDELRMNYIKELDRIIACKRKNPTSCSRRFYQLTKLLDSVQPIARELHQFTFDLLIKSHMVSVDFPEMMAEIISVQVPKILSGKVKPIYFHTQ
SMILES,Potency [1],outcome [2],Potency [3],Potency [4],Potency [5],Potency [6],Potency [7],Potency [8],Potency [9],Potency [10],Potency [11],outcome [12],Potency [13],Potency [14],Potency [15],Potency [16],Potency [17],Potency [18],Potency [19]
Cc1cccc(C)c1NC1=NCCCS1,inactive,inactive,inactive,inactive,inactive,inactive,inactive,inactive,inactive,inactive,inactive,inactive,inactive,,,,,,
Nc1ccccc1C(=O)OCCc1ccccc1,,,inactive,inactive,inactive,,inactive,inactive,9.73 µM (active) and 7.7 µM (active),,,inactive,inactive,inactive,9.73 µM (active) and 3.86 µM (active),,,,
C[C@]12CC[C@H]3[C@@H](CCC4=CC(=O)CC[C@@H]43)[C@@H]1CC[C@@H]2OC(=O)CCc1ccccc1,,inactive,inactive,inactive,inactive,inactive,,inactive,inactive,,,inactive,inactive,inactive,inactive,,,,
CCCC[N+]1(C)[C@@H]2CC(OC(=O)[C@H](CO)c3ccccc3)C[C@H]1[C@@H]1O[C@@H]12 (some centres not stated),inactive,inactive,inactive,inactive,inactive,inactive,inactive,inactive,inactive,inactive,inactive,inactive,inactive,inactive,inactive,,,,
O=S(=O)(c1ccccc1)c1ccccc1,,,inactive,inactive,inactive,inactive,,inactive,,inactive,,inactive,inactive,inactive,inactive,inactive,,,
CC(C)(C)N(NC(=O)c1ccc(Cl)cc1)C(=O)c1ccccc1,inactive,,inactive,2.71 µM (active),3.83 µM (active),inactive,inactive,inactive,,inactive,inactive,,,,,,inactive,inactive,
CCOC(=O)c1cncn1C(C)c1ccccc1 (configuration not stated),inactive,inactive,inactive,inactive,inactive,inactive,inactive,inactive,inactive,inactive,,inactive,inactive,inactive,inactive,,,,
C=CCSSCC=C,,,inactive,inactive,inactive,inactive,,inactive,inactive,inactive,,inactive,inactive,inactive,inactive,,,,
COC(=O)Cc1ccccc1,inactive,,inactive,inactive,inactive,inactive,inactive,inactive,,inactive,,,,inactive,inactive,,,,
Cc1nc2ccccc2c(=O)n1-c1ccccc1Cl,inactive,inactive,inactive,10.6 µM (active),2.38 µM (active),inactive,,inactive,inactive,inactive,,,,inactive,inactive,inactive,,,inactive
O=[N+]([O-])c1cc(Cl)c(Cl)cc1Cl,inactive,,inactive,inactive,inactive,inactive,inactive,,inactive,,,,,inactive,inactive,inactive,,,inactive
O=C(O)c1ccc(=O)[nH]c1,inactive,,inactive,inactive,inactive,inactive,inactive,inactive,inactive,,inactive,inactive,inactive,,inactive,,inactive,inactive,
O=C([O-])c1ccccn1.O=C([O-])c1ccccn1.O=C([O-])c1ccccn1.[Cr+3],inactive,,inactive,inactive,inactive,inactive,inactive,inactive,,,inactive,,,,,inactive,,,inactive
C#CC(O)(C=CCl)CC (configuration not stated),inactive,,inactive,inactive,inactive,inactive,inactive,inactive,inactive,inactive,inactive,,inactive,,inactive,,inactive,inactive,
CC(=O)OC(c1ccccc1)C(Cl)(Cl)Cl (configuration not stated),inactive,,inactive,inactive,inactive,inactive,inactive,inactive,,inactive,inactive,inactive,,,inactive,,,,
Cc1cnc(C2=NC(C)(C(C)C)C(=O)N2)c(C(=O)O)c1 (configuration not stated),inactive,,inactive,inactive,inactive,inactive,inactive,inactive,inactive,inactive,inactive,inactive,inactive,inactive,,inactive,inactive,inactive,inactive
CCCCNC(=O)OCC#CI,12.1 µM (active) and 48.6 µM (active),,inactive,60.8 µM (active) and 30.6 µM (active),54.2 µM (active) and 61.1 µM (active),inactive,2.16 µM (active) and 7.7 µM (active),60.8 µM (active) and 68.6 µM (active),60.8 µM (active) and inactive,inactive,,,inactive,,,inactive,,,
CCCCCCCCn1sccc1=O,30.7 µM (active),,inactive,4.34 µM (active) and 3.21 µM (active),4.34 µM (active),inactive,,61.3 µM (active) and 57.1 µM (active),30.7 µM (active) and 28.6 µM (active),27.4 µM (active) and 28.6 µM (active),inactive,inactive,61.3 µM (active) and 71.9 µM (active),,,27.4 µM (active) and 32.1 µM (active),,,inactive
c1ccc2c(c1)-c1cccc3cccc-2c13,,,inactive,inactive,inactive,inactive,inactive,inactive,inactive,,,inactive,inactive,inactive,inactive,inactive,,,
